Source: the supplement of paper PMC12669032
Values without a mark were called inactive.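 Rule for the calls: active = AUC reduced over 20% with Padj below 0.05 in at least 2 of 3 replicates; inactive = otherwise.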

Test system: Lactobacillus gasseri
Experiment: growth AUC relative to DMSO control (median of replicates) (fraction); higher = more growth (less inhibition), active = hit call of the paper
Details: 20 µM; 24 h
How it was run: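 In round-bottom 96-well plates sealed with pierced gas-permeable seals, gut bacterial monocultures in mGAM were grown anaerobically at 37 °C from OD600 0.05 with 20 µM compound (1% DMSO). OD600 readings were taken hourly for 24 h, and the minimum OD was set to 0. Area under the growth curve was then normalised to the plate median of solvent-only wells, or to row and column medians on the industrial chemical plate. The value given is the median of three biological replicates grown on separate days.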

In order of rising “growth AUC” value:
1. CC1(C)C(C=C(Cl)Cl)C1C(=O)OC(C#N)c1ccc(F)c(Oc2ccccc2)c1 (mixture of isomers)  0.782
2. CCOC(=O)CC(SP(=O)(OC)OC)C(=O)OCC (stereo not drawn)  0.883
3. CCOCn1c(-c2ccc(Cl)cc2)c(C#N)c(Br)c1C(F)(F)F  0.904
4. N#Cc1cc(I)c(O)c(I)c1  0.95
5. CCOP(=S)(OCC)SCSCC  0.97
6. CCNc1nc(Cl)nc(NC(C)C)n1  0.976
7. COP(=S)(NC(C)C)Oc1ccccc1C(=O)OC(C)C (stereo not drawn)  0.984
8. CCNc1nc(NC(C)C)nc(SC)n1  0.987
9. CCOP(=S)(OCC)Oc1cnccn1  0.993
10. O=C(O)C(F)(F)C(F)(F)C(F)(F)C(F)(F)C(F)(F)C(F)(F)C(F)(F)C(F)(F)F  1
11. CCS(=O)(=O)c1cccnc1S(=O)(=O)NC(=O)Nc1nc(OC)cc(OC)n1  1.01
12. CCCCNC(=O)n1c(NC(=O)OC)nc2ccccc21  1.01
13. CCCCOCN(C(=O)CCl)c1c(CC)cccc1CC  1.02
14. Cc1cccc(C)c1N  1.02
15. CN1COCN(Cc2cnc(Cl)s2)/C1=N/[N+](=O)[O-]  1.04
16. CN(C)C(=O)Nc1ccc(Cl)cc1  1.05
17. Nc1cc(Cl)cc(C(=O)O)c1Cl  1.13
18. COC(=O)C(C)(Cl)Cl  1.18
